# ALDH1A1 block = ALDH1A1 (human) enzyme inhibition | P00352 | Purified ALDH1A1, NADH fluorescence, propionaldehyde substrate | Potency, µM (top dose mostly 75.3 µM), for the others: at the top dose activity, negative = inhibition, hits mostly inhibitors | 220,000 tested, 7.3% active;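 further: potency means the concentration at half of the fitted maximal effect; plate controls were no enzyme wells and a reference inhibitor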
# Target sequence (P00352 whole entry, looked up): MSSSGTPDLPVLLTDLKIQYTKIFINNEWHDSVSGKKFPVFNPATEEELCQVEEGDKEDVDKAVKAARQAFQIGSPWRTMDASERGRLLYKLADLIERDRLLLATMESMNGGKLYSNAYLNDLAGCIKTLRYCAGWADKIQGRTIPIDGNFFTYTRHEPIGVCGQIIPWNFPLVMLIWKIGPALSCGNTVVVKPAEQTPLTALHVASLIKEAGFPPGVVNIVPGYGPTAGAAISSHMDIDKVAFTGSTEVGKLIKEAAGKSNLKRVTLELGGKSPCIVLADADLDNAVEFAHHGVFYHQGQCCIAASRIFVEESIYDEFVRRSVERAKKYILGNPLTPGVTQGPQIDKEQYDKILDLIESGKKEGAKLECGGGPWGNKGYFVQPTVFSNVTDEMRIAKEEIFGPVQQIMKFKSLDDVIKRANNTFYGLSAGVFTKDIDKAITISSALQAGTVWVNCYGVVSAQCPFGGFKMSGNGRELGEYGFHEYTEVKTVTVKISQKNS
# HPGD block = blocks human HPGD enzyme activity. P15428. purified HPGD, NADH fluorescence kinetic, PGE2 substrate. Potency, µM, inactives show at the highest dose activity change, negative = inhibition, most hits filed as inhibitors. 150,000 tested, 4.3% active. AID 894; further: potency means the concentration at half of the fitted maximal effect
# Target sequence (P15428 whole entry, looked up): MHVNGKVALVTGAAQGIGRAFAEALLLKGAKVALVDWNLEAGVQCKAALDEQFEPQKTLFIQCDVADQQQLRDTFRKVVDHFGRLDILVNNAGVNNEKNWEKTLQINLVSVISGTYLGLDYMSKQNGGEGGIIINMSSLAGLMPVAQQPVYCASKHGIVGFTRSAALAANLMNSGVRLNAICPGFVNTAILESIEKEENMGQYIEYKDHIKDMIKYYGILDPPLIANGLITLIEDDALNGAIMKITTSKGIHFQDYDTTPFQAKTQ
#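 NADH formation kinetics: reaction with 30 uM PGE2 and 1 mM NAD+ (final), 20 nM enzyme, Tris-HCl pH 8 with Tween 20, after 15 min compound preincubation at room temperature. Fluorescence change, last versus first of five reads.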
# PNC assembly inh = perinucleolar compartment assembly inhibition; PC3M PTB-GFP, PNC prevalence imaging, 16 h; stronger effect = lower value; activity change (PNC), negative = inhibition, % at 10 µM; 140,000 tested, 3.1% active;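 active means readout at or below -70, meaning at least 70% loss of cells showing the perinucleolar compartment, a nuclear body marking cancer cells; inconclusive means readout between -30 and a set limit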;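 further: plate controls were DMSO wells for no effect and camptothecin positive control wells for full effect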
#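 Read-out is percentage of cells bearing a perinucleolar compartment, from automated 20x imaging of fixed, Hoechst-stained PC3M PTB-GFP cells. Cells were seeded 4 h, then exposed 16 h to compound (23 nl of library stock) in duplicate plates.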
# Luc counter = counter-screen: inhibitors of Kinase-Glo firefly luciferase | Q27757 | Kinase-Glo luciferase, ATP luminescence, 8 min | Potency, µM (top dose mostly 38.3 µM), for the others: top-dose activity change, negative = inhibition, actives largely listed as inhibitors | 200,000 tested, 0.28% active | AID 1379; active means well fitted inhibition curve with a large enough effect; inconclusive means small, poorly fitted or top-dose-only effect; further: potency means the concentration at half of the fitted maximal effect; nearly all actives have a fitted effect of over 60% in size
#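 Recombinant Kinase-Glo luciferase, 10 uM ATP (linear range), luciferin; imidazole pH 7.2 / KCl / MgCl2 / Tween / BSA buffer; 8 min RT; luminescence.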
# Lamin A splicing = changes lamin A minigene splicing in HeLa cells; HeLa LMNA splicing GFP/RFP minigene ratio, 48 h; Potency, µM (titrated, usually from 46.1 µM), for the others: top-dose ratio change, negative = inhibition, usual class: inhibitors; 200,000 tested, 0.01% active; AID 1487; active means well fitted inhibition curve with a large enough effect in the signal ratio, with a control signal flat, not every such curve was filed as active; inconclusive means small, poorly fitted or top-dose-only effect, or effect the other way, or a change in a side signal; the % refers to the signal ratio; further: potency means the concentration at half of the fitted maximal effect
#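 S3 HeLa stable clones carrying a lamin A-EGFP splicing minigene plus DsRed2 were seeded at 600 cells/well in Opti-MEM with 2% FBS, pin-dosed and incubated 48 h at 37°C. Acumen cytometry (488 nm) gave the GFP/RFP total-intensity ratio.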
# * = called active by the depositor; u = inconclusive; x = no result given; [ ] = remark or other dose. A selection: hits, their analogues and other compounds. The true share with any hit is near 10%. Unless noted, the call rests on the fitted dose curve; in most records, active means well fitted inhibition curve with a large enough effect (not every such curve was filed as active); inconclusive means small, poorly fitted or top-dose-only effect, or another doubt; inactive means no such curve, though single readings can be large or run the other way. Unless noted, on the % scale 0 is the no-effect control and ±100 the full control effect.
SMILES,ALDH1A1 block,HPGD block,PNC assembly inh,Luc counter,Lamin A splicing
CCc1ccc(NC(=S)Nc2cccc3cnccc23)cc1,11.2µM*,x,x,2.4%,-7.9%[9.22 µM]
Cc1cccc(-n2cnc3cc(C(=O)NCc4ccccc4Cl)ccc32)c1,x,x,x,x,7.7%[46 µM]
CC(=O)N1CCN(c2ccc(S(=O)(=O)NCCN(C(C)C)C(C)C)cc2[N+](=O)[O-])CC1,11.3%,-4.7%,-104.8*,-2.3%,-5.1%
Cc1ccc(S(=O)(=O)c2ccc(Cl)cc2)cc1S(=O)(=O)NC(C)C(=O)O (stereo not given),13.6%,1.2%,-90.0*,-1.4%,-9.7%
CN(C(=O)Cn1nnc(-c2cccc(C(F)(F)F)c2)n1)C1CCCCC1,35.5µM*,-7.6%,57.1,-1.2%,9.5%
O=C(Nc1ccc(Cl)cc1C(F)(F)F)C(Sc1nnc(-c2cccs2)o1)c1ccccc1 (stereo not given),2.82µM*,x,27.4,x,u
CC(C)N(C(=O)CO/N=C/c1cccc([N+](=O)[O-])c1)C(C)C,u,x,x,-2.6%,-0.6%[46 µM]
Cc1ccc(-n2c(=O)c3c(C)c(C(=O)N(C)C)sc3n(CC(=O)C(C)(C)C)c2=O)cc1C,x,x,x,x,-12.4%[46 µM]
CN(CC(=O)N1CCCc2c1c(=O)oc1ccc(O)cc21)Cc1ccccc1,12.6µM*,-14.7%,u,1.7%,-2.0%
O=C(N/N=C/c1cccs1)c1ccc2c(c1)OCO2,5.7%,-28.1%,42.5,-10.3%,-11.3%
COc1cc(C(Nc2ccc(S(=O)(=O)N3CCC(C)CC3)cc2)C(=O)NCC2CCCO2)cc(OC)c1OC (stereo not given),3.55µM*,-11.5%,-2.6,-0.4%,-2.1%
CCn1c(O)c(N=N)c2ccccc21,-4.5%,x,x,5.8%,4.0%[46 µM]
C#CCCCCCCCCCCCC(=O)CC(O)COC(C)=O (stereo not given),8.9%,-8.9%,x,1.1%,5.2%
O=C(/C=C/c1ccco1)Nc1ccccc1N1CCCC1,0.2%,x,x,-3.8%,x
Cc1ccc(-c2nc(-c3ccccn3)no2)cc1,2.8%,-19.3%,9.1,3.16µM*,-2.6%
CC(C)(C)C(=O)N1CCN(c2nc3ccccc3o2)CC1,6.1%,x,x,-1.5%,x
Cc1ccc(C(=O)CNc2ccc(Cl)cc2)cc1,10µM*,x,x,0.3%,x
Cc1ccc(-c2nc(N)s[n+]2-c2ccccc2)cc1,7.08µM*,2.24µM*,34.9,u,-11.4%
O=C(NCc1cccs1)C1CCC(CNS(=O)(=O)c2ccccc2)CC1 (stereo not given),5.01µM*,x,x,0.3%,x
CCOC(=O)c1ccc(N2C(=O)CC(NC3CCN(C(=O)c4ccc(F)cc4)CC3)C2=O)cc1 (stereo not given),14.1µM*,-7.2%,-0.6,-1.2%,-3.6%
COc1ccc(CCN2C(=O)CC(N3CCOCC3)C2=O)cc1OC (stereo not given),u,-13.3%,-9.8,0.1%,-3.9%
Cc1ccc(NC(=O)CCNC(=O)c2ccc(Cl)cc2)cc1F,3.3%,-20.5%,53.6,-2.0%,-5.9%
C=CCN=C1NN=C(c2ccc3c(c2)OCCO3)CS1,20µM*,x,x,10µM*,-3.1%[46 µM]
Nc1ccc(N(CCO)CCO)cc1,15.8µM*,x,x,-8.6%,8.6%[46 µM]
COc1ccc(/C=N/NC(=O)c2ccc(CSc3nc(C)cc(C)n3)cc2)cc1O,u,u,u,-0.1%,-11.9%
SMILES,ALDH1A1 block,HPGD block,PNC assembly inh,Luc counter,Lamin A splicing
CCC(=O)Nc1sc2c(c1C(=O)N(C)C)CCCCC2,u,2.5%,-15.7,-1.0%,-4.9%
CCNC(=O)C1CCN(S(=O)(=O)c2ccc3c(c2)CCCN3C(C)=O)CC1,x,x,x,x,14.7%[46 µM]
Cc1ccc(-c2nc(C)c(CCNS(=O)(=O)c3ccccc3F)s2)cc1,x,x,x,x,14.6%[46 µM]
CC1CCN(C(=O)CSc2ccc(-c3ccc(F)cc3)nn2)CC1,-1.7%,10µM*,-1.5,-5.3%,u
O=C(CSc1nc2ccccc2n1-c1ccccc1)Nc1ncc(Cl)cc1Cl,1.5%,-6.8%,-106.8*,2.0%,u
CCOC(=O)c1[nH]c2ccc(Br)cc2c1NC(=O)CCN1CCCC(C)C1 (stereo not given),-0.9%,-16.5%,23.2,1.2%,u
COc1ccc(C(=O)n2nc(-c3ccco3)nc2SC)cc1OC,28.2µM*,u,-26.6,-1.3%,-5.7%
CCOc1cc(N2CCOCC2)c(OCC)cc1NC(C)C(=O)N1CCN(CC)CC1 (stereo not given),22.4µM*,x,x,-2.2%,u
COc1ccc(-n2nnnc2SCc2nc3ccccc3s2)cc1,u,u,-29.8,-6.9%,-12.4%
COc1ccc(C2=NN(CN3C(=O)C(=O)c4ccccc43)C(c3ccc(OC)cc3)C2)cc1 (stereo not given),0.112µM*,-22.7%,u,0.8%,u
COc1cc2c3nnc(-c4ccc(F)cc4)c-3cn(Cc3ccc(C)cc3)c2cc1OC,4.47µM*,-16.3%,-17.4,1.5%,-9.4%
COc1cc(OC)c(NC(=O)C2CCN(S(=O)(=O)c3c(C)noc3/C=C/c3c(C)cc(C)cc3C)CC2)cc1Cl,x,x,x,x,25.9%[46 µM]
COc1ccc(NC(=O)COC(=O)Cc2c[nH]c3ccccc23)cc1OC,1.5%,x,x,2.8%,-9.8%[46 µM]
Cc1ccc2c(c1)c1cccc3c1n2CCN3CCC(N)=O,u,u,-106.7*,1.1%,12.2%
CC(C)=C1SC(N2CCCCC2)=NC1=O,-2.6%,-9.4%,-4.0,-1.8%,-4.3%
O=C(c1ccco1)N1CCC2(CCN(Cc3cc(C(F)(F)F)cc(C(F)(F)F)c3)CC2)CC1,u,-10.8%,x,-1.6%,x
Cc1ccc2c(c1)Oc1ccc([N+](=O)[O-])cc1C(=O)N2,7.9%,x,x,-0.1%,x
C=CC(C1=CC(=O)C(OC)=CC1=O)c1ccc(O)cc1 (stereo not given),-0.5%,-24.9%,x,0.1%,x
O=C(C[n+]1cc(-c2ccccc2)n2c1CCC2)N1c2ccccc2Sc2ccccc21,u,1.3%,-119.3*,2.4%,u
NC(=O)COC(=O)c1cc([N+](=O)[O-])ccc1NCCO,20µM*,x,x,x,x
Cc1ccc(-n2ncc3c(NCCCc4ccccc4)ncnc32)cc1,x,x,x,x,-0.2%[46 µM]
COc1ccc(NC(=O)COc2ccc(C)cc2)c([N+](=O)[O-])c1,0.3%,x,x,0.3%,x
CCSc1nc2nn(-c3ccccc3)c(=O)c-2c2n1CCCCC2,2.51µM*,-17.7%,-6.0,16.1%,1.8%
CCOC(=O)C1=NN(c2ccc([N+](=O)[O-])cc2)CC1C(=O)OC (stereo not given),1.12µM*,-10.9%,-17.5,0.6%,-6.3%
Cc1oc(-c2ccc(Cl)cc2)nc1Cn1c(=O)cc(C)c2c(C)nn(-c3ccccc3)c21,x,x,x,x,-6.6%[46 µM]
O=C(NCCSc1c(-c2ccccc2)[nH]c2ccccc12)c1cc2ccccc2oc1=O,7.9%,-15.4%,-86.4*,-1.9%,-8.3%
Cc1nc(Nc2nc3ccccc3o2)nc(C)c1C,-5.1%,x,x,11.2µM*,x
Cc1cccc(NC(=O)CCSc2ccccn2)c1,u,14.1µM*,9.3,3.1%,18.5%
